Many of the other results were omitted from the sample, so hits are more common in it than they were.
TDP1 cell noCPT: qHTS for Inhibitors of human tyrosyl-DNA phosphodiesterase 1 (TDP1): qHTS in cells in absence of CPT; DT40 Tdp1-/- hTDP1 cells, no CPT, ATP luminescence, 48 h; Potency, µM (top dose mostly 46.2 µM), usual class: inhibitors; 420,000 tested, 15% active; AID 686978, 2013; also: nearly all actives have a fitted effect of over 55% in size
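Seeded 400 DT40-hTDP1 cells/well (vehicle DMSO, no 20 nM CPT); pinned compounds; ≥48 hr at 37 °C; CellTiter-Glo luminescence as viability measure.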
HT1080 IDH1KD tx: toxicity to HT-1080 IDH1 knockdown cells (counter line). HT-1080 IDH1 knockdown viability, ATP luminescence, 48 h. Potency, µM (series often up to 46.1 µM), most hits filed as cytotoxic. 360,000 tested, 2% active
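% activity derives from luminescence (CellTiter-Glo), normalised to DMSO and no-cell wells. HT-1080-IDH1KD cells, 750/well, had 48 h compound exposure at 37 °C.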
HT1080NT lethal: kills 2HG-producing HT-1080-NT fibrosarcoma cells; HT-1080-NT fibrosarcoma viability, CellTiter-Glo ATP luminescence, 48 h; Potency, µM (titrated, usually from 46.1 µM), usual class: cytotoxic; 360,000 tested, 1.6% active; AID 686970;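 also: NT is the 2HG producing partner of a matched IDH1 knockdown line; nearly all actives have a fitted effect of over 55% in size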
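Toxicity toward the 2HG-producing NT line was scored as %Activity, normalised to DMSO and no-cell wells, from CellTiter-Glo luminescence after 48 hours' treatment.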
IL1B secr inh: inhibitors of inflammasome signaling (IL-1 beta secretion); 360,000 tested, 4.7% active; activity change, % at 57.5 µM; AID 743279; THP-1 LPS/ATP IL-1B secretion, AlphaLISA, 16 h; stronger effect = lower value; in the data active = activity change below about -50%; inconclusive = mostly about -30% to -49%
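Secreted IL-1B measured by AlphaLISA bead assay after 16 h compound exposure of THP-1 cells; compounds (final up to 57.5 uM) added 1 h before LPS (250 ng/mL) and ATP (1.25 mM) stimulation; lower signal means less secretion.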
ALOX12 inh: blocks human arachidonate 12S-lipoxygenase; Potency, µM (series often up to 108 µM), actives largely listed as inhibitors; AID 1671190; 580,000 tested, 1.1% active; purified 12hLO, xylenol orange hydroperoxide absorbance
Target sequence (P18054 whole entry, looked up): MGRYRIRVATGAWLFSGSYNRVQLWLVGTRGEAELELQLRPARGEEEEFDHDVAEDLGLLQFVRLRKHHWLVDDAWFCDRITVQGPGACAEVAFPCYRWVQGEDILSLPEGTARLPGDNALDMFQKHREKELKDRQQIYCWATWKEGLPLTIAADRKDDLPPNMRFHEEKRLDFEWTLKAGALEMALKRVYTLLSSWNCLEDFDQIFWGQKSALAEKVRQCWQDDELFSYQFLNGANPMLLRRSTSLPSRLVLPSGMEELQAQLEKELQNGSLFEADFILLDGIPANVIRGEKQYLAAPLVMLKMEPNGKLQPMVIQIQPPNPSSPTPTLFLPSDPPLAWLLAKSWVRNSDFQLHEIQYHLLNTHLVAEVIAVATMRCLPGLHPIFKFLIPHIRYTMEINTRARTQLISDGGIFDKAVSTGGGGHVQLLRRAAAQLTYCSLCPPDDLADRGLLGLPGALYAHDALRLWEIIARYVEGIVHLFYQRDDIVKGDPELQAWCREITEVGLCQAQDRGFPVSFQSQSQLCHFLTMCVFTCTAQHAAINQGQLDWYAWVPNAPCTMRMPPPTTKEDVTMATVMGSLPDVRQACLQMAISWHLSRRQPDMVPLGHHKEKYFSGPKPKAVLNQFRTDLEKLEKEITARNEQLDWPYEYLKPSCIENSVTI
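Hydroperoxide product was detected by ferrous iron/xylenol orange as the 573 to 405 nm absorbance ratio. Arachidonic acid at 40 uM (final) was turned over for 30 min at room temperature by 150 nM human 12hLO, pH 7.0 Hepes buffer, after 15 min compound preincubation.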
DT40 TDP1 CPT: growth inhibition of DT40 Tdp1-/-;hTDP1 cells with camptothecin (screen for TDP1 inhibitors); chicken DT40 Tdp1-/-;hTDP1 cells + 20 nM CPT, ATP luminescence, 48 h; Potency, µM (top dose mostly 46.2 µM), actives largely listed as inhibitors; 420,000 tested, 12% active; AID 686979; also: nearly all actives have a fitted effect of over 55% in size
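Cell growth measured by CellTiter-Glo luminescence after a minimum 48 h, 37 C compound exposure with 20 nM CPT in Tdp1-knockout DT40 cells stably expressing hTDP1, seeded 400/well; qHTS titration format.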
Large screens that a line does not name were inactive. Unless noted, calls follow the shape of the dose curve; as a rule, active = well fitted curve in the direction sought with a large enough effect; inconclusive = small, poorly fitted or top-dose-only effect, or another doubt; inactive = no such curve, though single readings can be large; an effect the other way counts as inactive or inconclusive.

CN1C[C@@H]2C[C@H]1CN2c1cc2c(cc1F)c(=O)c(C(=O)O)cn2C1CC1	TDP1 cell noCPT 6.7µM, DT40 TDP1 CPT 6.7µM (no result: HT1080 IDH1KD tx, HT1080NT lethal, IL1B secr inh)
Cn1c(=O)[nH]c(=O)c2c1nc(N1CCCC1)n2CC(O)CO (stereo not drawn)	none (no result: TDP1 cell noCPT, HT1080 IDH1KD tx, HT1080NT lethal, IL1B secr inh, DT40 TDP1 CPT)
Nc1nc2ccccc2n1S(=O)(=O)c1ccc([N+](=O)[O-])cc1	TDP1 cell noCPT 21µM, HT1080 IDH1KD tx inconclusive, DT40 TDP1 CPT 29µM
CCc1ccc(NC(=O)c2ccc(CN3CC(=O)N4CCCCC4C3=O)cc2)cc1 (stereo not drawn)	TDP1 cell noCPT 21µM, ALOX12 inh inconclusive, DT40 TDP1 CPT inconclusive (no result: HT1080 IDH1KD tx, HT1080NT lethal, IL1B secr inh)
Cc1cc(C(=O)CSc2ncnc3ccccc23)c(C)n1CC(F)(F)F	none (no result: TDP1 cell noCPT, HT1080 IDH1KD tx, HT1080NT lethal, IL1B secr inh, DT40 TDP1 CPT)
CCNc1nc(-c2ccc(Br)cc2)cs1	none (no result: TDP1 cell noCPT, HT1080 IDH1KD tx, HT1080NT lethal, IL1B secr inh, DT40 TDP1 CPT)
CCOc1ccc(-c2nnn(CC(=O)c3ccc4c(c3)OCCO4)n2)cc1	TDP1 cell noCPT 16µM, DT40 TDP1 CPT inconclusive
O=C(Nc1ccc(Cl)cc1)NN1CCCCCC1	ALOX12 inh inconclusive
COc1ccc(-c2csc(NC(=O)c3ccc(S(=O)(=O)N4CCc5ccccc5C4)cc3)n2)c(OC)c1	TDP1 cell noCPT 13µM, DT40 TDP1 CPT inconclusive
O=C(Nc1cc(Cl)cc(Cl)c1)N1CCCC1c1nncn1C1CCCC1 (stereo not drawn)	none (no result: TDP1 cell noCPT, HT1080 IDH1KD tx, HT1080NT lethal, IL1B secr inh, DT40 TDP1 CPT)
N#CC1=CN(Cc2ccccc2)C=C(/C=N/Nc2ccccc2)C1	TDP1 cell noCPT inconclusive, HT1080 IDH1KD tx inconclusive, HT1080NT lethal inconclusive, IL1B secr inh -79.6, DT40 TDP1 CPT inconclusive
O=C(NCc1ccccc1)c1nc(S(=O)(=O)Cc2ccccc2)ncc1Cl	TDP1 cell noCPT 2.31µM, HT1080 IDH1KD tx inconclusive, HT1080NT lethal inconclusive, IL1B secr inh -97.6, DT40 TDP1 CPT 2.91µM
Cc1cccc(NC(=S)N(C)Cc2cn(C)c3ccccc23)c1	TDP1 cell noCPT 16.4µM, DT40 TDP1 CPT 25.9µM
CC(C)(C)NC(=O)COC(=O)c1ccc(NC(=O)CC#N)cc1	DT40 TDP1 CPT 1.46µM
CCOc1ccccc1NC(=O)COC(=O)c1cn(CC)c2nc(C)ccc2c1=O	TDP1 cell noCPT inconclusive, DT40 TDP1 CPT 18.4µM (no result: HT1080 IDH1KD tx, HT1080NT lethal, IL1B secr inh)
O=C(CSc1nnc(-c2ccco2)n1Cc1ccccc1)NCc1ccccc1	TDP1 cell noCPT inconclusive
Cc1c(Cl)cccc1NC(=O)Cn1ccn2nc(-c3ccccc3)c(CO)c2c1=O	none (no result: TDP1 cell noCPT, HT1080 IDH1KD tx, HT1080NT lethal, IL1B secr inh, DT40 TDP1 CPT)
Clc1ccc(-c2c[n+]3c(n2-c2ccccc2)SCC3)cc1	TDP1 cell noCPT inconclusive, IL1B secr inh inconclusive, DT40 TDP1 CPT inconclusive
Cc1ccc(C)c(CN2CC[C@@H]3CN(S(C)(=O)=O)[C@@H]3C2)c1	none (no result: TDP1 cell noCPT, HT1080 IDH1KD tx, HT1080NT lethal, IL1B secr inh, DT40 TDP1 CPT)
Cc1cc(C(=O)N2CCN(c3ccccc3)CC2)c2c(C)nn(-c3cccc(F)c3)c2n1	TDP1 cell noCPT 16.4µM, DT40 TDP1 CPT inconclusive (no result: HT1080 IDH1KD tx, HT1080NT lethal, IL1B secr inh)
COCCNc1nc(-c2ccccc2)nc2ccccc12	TDP1 cell noCPT inconclusive
CCOC(=O)C1(CCOc2ccccc2)CCN(Cc2ccc(OC)cc2)CC1	TDP1 cell noCPT 21µM, HT1080 IDH1KD tx inconclusive, HT1080NT lethal inconclusive, IL1B secr inh inconclusive, DT40 TDP1 CPT 15µM
N#Cc1c(C(F)(F)F)cc(=O)n2c1[nH]c1ccccc12	TDP1 cell noCPT 15µM, HT1080 IDH1KD tx 26µM, HT1080NT lethal 4.6µM, IL1B secr inh -74, DT40 TDP1 CPT 13µM
CCc1cccc(NC(=O)Nc2ccc3c(c2)N(C)C(=O)c2ccccc2S3)c1	TDP1 cell noCPT 23.1µM, ALOX12 inh inconclusive, DT40 TDP1 CPT inconclusive (no result: HT1080 IDH1KD tx, HT1080NT lethal, IL1B secr inh)
Cc1oc(-c2cccc(Cl)c2)nc1CN1CCN(S(N)(=O)=O)CC1	none (no result: TDP1 cell noCPT, HT1080 IDH1KD tx, HT1080NT lethal, IL1B secr inh, DT40 TDP1 CPT)
COc1ccc(CCn2cnc3c([nH]c4ccccc43)c2=O)cc1	none
CCOC(=O)c1c(-c2ccc(C)o2)csc1NC(=O)COC(=O)c1cccs1	TDP1 cell noCPT 18.4µM, DT40 TDP1 CPT inconclusive
CCOC(=O)c1c(C)[nH]c(CCC(=O)Nc2ccc(Cl)cc2C)c1C	TDP1 cell noCPT inconclusive (no result: HT1080 IDH1KD tx, HT1080NT lethal, IL1B secr inh)
N#Cc1ccc(CN2CCN(C(=O)CCNS(=O)(=O)c3ccc(F)c(F)c3)CC2)cc1	none
COc1ccc(/C=N/N2CCN(c3ccccc3)CC2)cc1Br	IL1B secr inh -55.0, ALOX12 inh inconclusive
OCCN1CCN(CC/C=C2/c3ccccc3CSc3ccccc32)CC1	TDP1 cell noCPT inconclusive, DT40 TDP1 CPT inconclusive
CN(Cc1ccc(C(C)(C)C)cc1)C(=O)c1ccc2c(=O)n3c(nc2c1)CCC3	TDP1 cell noCPT 20.6µM, DT40 TDP1 CPT 20.6µM
COc1cccc(/C=C(/C(=O)OCC(N)=O)c2ccccc2)c1	none
CCOc1ccc(N2C(=O)/C(=C/c3cc(OC)c(OC)c(OC)c3)N(CC(=O)OC)C2=S)cc1	TDP1 cell noCPT 18µM, IL1B secr inh -90, DT40 TDP1 CPT inconclusive
CCOC(=O)c1ccc(NC(=O)N2Cc3[nH]cnc3C[C@H]2c2nc(-c3ccc(C)cc3)no2)cc1	none (no result: TDP1 cell noCPT, HT1080 IDH1KD tx, HT1080NT lethal, IL1B secr inh, DT40 TDP1 CPT)
NCCC1C2CC3CC(C2)CC1C3 (stereo not drawn)	none (no result: TDP1 cell noCPT, HT1080 IDH1KD tx, HT1080NT lethal, IL1B secr inh, DT40 TDP1 CPT)
